{
  "source": "PubChem BioAssay (NCI)",
  "note": "Compounds without any hit were thinned out: in the full panel of roughly 83,000, 20% have a hit.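 96-well plates, one dose, 48 hours. Percent growth reported; active if below 10.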 A number with no mark means an inactive call. Active and inactive are the calls of the source.",
  "data": [
    {"system": "SNB-19 CNS", "experiment": "NCI-60 one-dose screen, 48 h (100 = growth as untreated, 0 = no growth, -100 = all killed)", "settings": "10 µM", "experimental": "Growth inhibition of the SNB-19 human tumor cell line is measured as a screen for anti-cancer activity. Cells are grown in 96 well plates and exposed to the test compound for 48 hours. Compounds are tested at a single concentration, which is 10^-5 M for most compounds. The reported endpoint is percent growth (GI% or GIPRCNT), where numbers from 0 - 100% represent growth inhibition, and numbers from -100% - 0 represent cell death. For example, a value of 40 represents 60% growth inhibition. A value of 0 means no net growth occurred over the course of the experiment. A value of -40 indicates 40% of cells at the beginning of the experiment died by the end of the experiment. A value of -100 means all cells are dead at the end of the experiment.\nNCI-60 Human Tumor Cell Lines Screen was performed using the standard one-dose NCI protocol, which is described in more detail at https://dtp.cancer.gov/discovery_development/nci-60/default.htm.\nCompounds with GIPRCNT values below 10 were considered active. Activity score was based on GIPRCNT using the following formula: […]\nScore is 0 for GIPRCNT values of 100 or above, 50 for GIPRCNT values of 0, and 100 for GIPRCNT values of -100.", "values": [
      {"smiles": "NNC(=O)Oc1c(Cl)cc(Cl)cc1[N+](=O)[O-]", "growth": "106%"},
      {"smiles": "CC(=O)N[C@H](C(=O)N[C@@H](CCCNC(=N)N)C(=O)N[C@@H](CCCCN)C(=O)N[C@@H](CCCNC(=N)N)C(=O)NC(C(=O)N[C@@H](CC(C)C)C(=O)N[C@@H](CCCNC(=N)N)C(=O)N[C@@]1(C)CCC/C=C\\CCC[C@@](C)(C(=O)N[C@@H](CCCNC(=N)N)C(=O)N[C@@H](CCC(=O)O)C(=O)N[C@@H](CC(C)C)C(=O)N[C@H](C(=O)N[C@@H](CCC(=O)O)C(N)=O)C(C)C)NC(=O)[C@H](CCC(N)=O)NC(=O)[C@H](CC(C)C)NC(=O)[C@H](CC(C)C)NC1=O)[C@@H](C)O)C(C)C", "note": "(stereo not given in full)", "growth": "31.7%"},
      {"smiles": "CCOC(=O)c1cc(C(=O)c2ccc(OC)c(OC)c2)n2c1ccc1ccc3cccnc3c12", "growth": "45.8%"},
      {"smiles": "O=C(CCCCNC(=O)c1nc(-c2ccccc2)n(-c2ccccc2)n1)NO", "growth": "86%"},
      {"smiles": "CC(=O)N[C@H](C(=O)N[C@@H](CCCNC(=N)N)C(=O)N[C@@H](CCCCN)C(=O)N[C@@H](CCCNC(=N)N)C(=O)N[C@]1(C)CCCCCC/C=C\\CCC[C@@](C)(C(=O)N[C@@H](CCCNC(=N)N)C(=O)N[C@@H](CCC(=O)O)C(=O)N[C@@H](CC(C)C)C(=O)N[C@H](C(=O)N[C@@H](CCC(=O)O)C(N)=O)C(C)C)NC(=O)[C@H](CCC(N)=O)NC(=O)[C@H](CC(C)C)NC(=O)[C@H](CC(C)C)NC(=O)[C@H](CCCNC(=N)N)NC(=O)[C@H](CCCNC(=N)N)NC(=O)[C@H](CC(C)C)NC1=O)C(C)C", "growth": "6.45% (active)"},
      {"smiles": "COc1ccc(C2CC(c3cccs3)=NN2c2ccc(S(N)(=O)=O)cc2)cc1", "note": "(stereo not given)", "growth": "77.4%"},
      {"smiles": "COc1cc2cc(Oc3ccc(NC(=O)Nc4ccc(Cl)c(Cl)c4)cc3)c(C)nc2cc1OC", "growth": "28.6%"},
      {"smiles": "NS(=O)(=O)Oc1ccc(-c2ccc3sccc3c2)cc1", "growth": "101%"},
      {"smiles": "C=C/C(C)=C/C[C@]1(C)[C@H](C)[C@@H](OC(=O)CCC)[C@H](O)[C@@]23C(=C[C@H](OC)C[C@@H]12)[C@@H](OC(=O)CCC)O[C@H]3OC(C)=O", "growth": "27.4%"},
      {"smiles": "CCCCCCCCCCOC(c1ccccc1)c1ccccc1", "growth": "96%"},
      {"smiles": "Cc1ccc(C(SCC(N)C(=O)O)(c2ccc(C)cc2)c2ccc(C)cc2)cc1", "note": "(stereo not given)", "growth": "30.4%"},
      {"smiles": "IC(I)I", "growth": "106%"},
      {"smiles": "COc1cc2c(cc1OC)C(C(CCCCCC(CCC(C)C)C1NCCc3cc(OC)c(OC)cc31)CCC(C)C)NCC2", "note": "(stereo not given)", "growth": "-47.5% (active)"},
      {"smiles": "COc1ccc2nc3cc(Cl)ccc3c(N)c2c1", "growth": "4.71% (active)"},
      {"smiles": "COc1cc2ncnc(NC3CCC(O)CC3)c2cc1OC", "note": "(stereo not given)", "growth": "97.4%"},
      {"smiles": "C=CCn1c(SCC(=O)Nc2ccc(C(=O)/C=C/c3ccc(Cl)cc3)cc2)nnc1-c1cc(-c2ccccc2)nc2ccccc12", "growth": "66.9%"},
      {"smiles": "O=C(CCNC(=O)c1nc(-c2ccccc2)n(-c2ccc(Cl)cc2)n1)NO", "growth": "102%"},
      {"smiles": "CC(C)(C)OC(=O)N1CCc2c(sc3ncnc(N/N=C/c4cccc(Br)c4)c23)C1", "growth": "64.7%"},
      {"smiles": "O=[N+]([O-])c1cccc(/C=N/NC(=S)NC23CC4CC(CC(C4)C2)C3)c1", "growth": "80.6%"},
      {"smiles": "CC(=O)/C(=C/c1ccc(Br)cc1)C(=O)c1ccccc1", "growth": "90.6%"},
      {"smiles": "CCn1cc(C(=O)O)c(=O)c2cc(F)c(N3CCNCC3)cc21", "growth": "101%"},
      {"smiles": "N#Cc1c(-c2ccc(Cl)cc2)n(O)c2ccccc12", "growth": "11%"},
      {"smiles": "COc1cc(N)c2ncccc2c1SC", "growth": "99%"},
      {"smiles": "COc1ccc2c(c1)C(CC(=O)NN)CCC2", "note": "(stereo not given)", "growth": "109%"},
      {"smiles": "CC1OC2CC(=O)OC2C2=C1C(=O)c1c(O)c3c(c(O)c1C2=O)C1CC(O)C3(O)C(C)O1", "note": "(stereo not given)", "growth": "4.68% (active)"},
      {"smiles": "O=C(Nc1cc(Cl)cc2c1-c1ccc(Cl)cc1C2O)C(Cl)Cl", "note": "(stereo not given)", "growth": "70%"},
      {"smiles": "COc1ccc(C(c2ccc(OCCN(C)C)cc2)c2cc3ccccc3c3ccccc23)cc1", "note": "(stereo not given)", "growth": "65%"},
      {"smiles": "CCN(CC)CCCC(Nc1c2ccc(Cl)cc2nc2ccc(OC)cc12)c1ccc(F)cc1", "note": "(stereo not given)", "growth": "45.7%"},
      {"smiles": "CC(CN(C)C)Oc1ccc(OC(C)CN(C)C)c2c1C(=O)c1ccccc1C2=O", "note": "(stereo not given)", "growth": "37.2%"},
      {"smiles": "COc1ccc(C(=O)COc2cccc(/C=C3\\Cc4ccccc4C3=O)c2)cc1", "growth": "90.8%"},
      {"smiles": "O=C(Cn1cc(CO)nn1)Nc1nc2ccccc2s1", "growth": "96.9%"},
      {"smiles": "CCN(CC)CCOc1cccc2c1C(=O)c1cccc(OCCN(CC)CC)c1C2=O", "growth": "31.8%"},
      {"smiles": "CN(C)CCCN1c2ccccc2CCc2ccc(Cl)cc21", "growth": "96.1%"},
      {"smiles": "COc1ccc(C(=O)c2ccccc2CN2C(=O)c3ccccc3C2=O)cc1", "growth": "99.6%"},
      {"smiles": "O=C(COc1cccc(/C=C2\\CSc3ccc(Cl)cc3C2=O)c1)c1ccc(Cl)cc1", "growth": "89.1%"},
      {"smiles": "CCN(CC)CCNc1ccc(C)c2sc3cc(Cl)ccc3c(=O)c12", "growth": "47%"},
      {"smiles": "O=C1c2c(c3c4ccccc4n(CCCCCCN4CCOCC4)c3c3[nH]c4ccccc4c23)C(=O)N1O", "growth": "97%"},
      {"smiles": "CCOC(=O)Cn1c(=O)c2sc3ncccc3c2n2nnc(-c3ccccc3)c12", "growth": "101%"},
      {"smiles": "O=C(CN(C1CCCCC1)C1CCCCC1)Nc1ccc(S(=O)(=O)c2ccc(NC(=O)CN(C3CCCCC3)C3CCCCC3)cc2)cc1", "growth": "11.1%"},
      {"smiles": "CC(C)C1=C(O)C2=C(C(=O)C1=O)[C@@]1(C)CCCC(C)(C)[C@@H]1CC2", "growth": "53.4%"}
    ]}
  ]
}
